# Laboratory results reported in PubChem BioAssay (NCATS).
# Records with an inconclusive call do not appear. Activity calls are given as the source filed them. The call rests on the fitted dose curve; in most records, active means well fitted inhibition curve with a large enough effect; inconclusive means small, poorly fitted or top-dose-only effect; inactive means no such curve, though single readings can be large or run the other way.
# Target: Nuclear receptor ROR-gamma (Homo sapiens) (UniProt P51449)
# Assay: qHTS assay for small molecule antagonists of the retinoid-related orphan receptor gamma (ROR-gamma) signaling pathway (AID 651802); further: nearly all actives have a fitted effect of over 60% in size;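 on activity change, negative = inhibition: CHO cells with doxycycline-induced ROR-gamma expression; luciferase reporter luminescence driven by ROR response element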
# Settings: ROR-gamma antagonist cell reporter assay; series mostly up to 92.2 µM; activity change, negative = inhibition: at the top concentration
# Outline: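 Luciferase read-out: ONE-Glo luminescence after 30 min at room temperature, following 16hr doxycycline induction at 37C, 5% CO2 of CHO cells with TET-inducible ROR and RORE-LUC reporter; decreased luminescence = reduced reporter activity.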
# On the % scale 0 is the no-effect control and ±100 the full control effect; potency means the concentration at half of the fitted maximal effect.
# Nuclear receptor ROR-gamma (Homo sapiens), sequence (P51449 whole entry, looked up): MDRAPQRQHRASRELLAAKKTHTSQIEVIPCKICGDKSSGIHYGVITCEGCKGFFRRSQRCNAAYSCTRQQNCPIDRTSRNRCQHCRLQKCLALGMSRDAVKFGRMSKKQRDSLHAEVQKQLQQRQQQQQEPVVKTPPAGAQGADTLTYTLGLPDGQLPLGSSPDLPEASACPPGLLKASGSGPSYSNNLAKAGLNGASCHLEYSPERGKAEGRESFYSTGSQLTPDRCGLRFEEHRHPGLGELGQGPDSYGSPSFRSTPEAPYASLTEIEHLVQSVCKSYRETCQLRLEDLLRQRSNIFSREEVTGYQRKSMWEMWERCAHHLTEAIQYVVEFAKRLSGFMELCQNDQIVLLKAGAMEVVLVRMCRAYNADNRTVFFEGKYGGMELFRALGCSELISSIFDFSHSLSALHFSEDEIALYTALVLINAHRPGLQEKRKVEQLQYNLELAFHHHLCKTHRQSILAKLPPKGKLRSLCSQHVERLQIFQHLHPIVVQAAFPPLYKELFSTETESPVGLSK
SMILES,"activity change, negative = inhibition",Potency
Cc1cn([C@H]2C[C@H](N=[N+]=[N-])[C@@H](CO)O2)c(=O)[nH]c1=O,14.1% (inactive),–
O=c1[nH]cc(F)c(=O)[nH]1,-2.56% (inactive),–
Nc1ccn([C@H]2CC[C@@H](CO)O2)c(=O)n1,10.4% (inactive),–
CCC1(c2ccccc2)C(=O)NCNC1=O,8.98% (inactive),–
CC(C)NCC(O)c1ccc(O)c(O)c1 (stereo not drawn),13.4% (inactive),–
O=c1c(-c2ccc(O)cc2)coc2cc(O)cc(O)c12,0.114% (inactive),–
NS(=O)(=O)c1cc2c(cc1Cl)NCNS2(=O)=O,25.9% (inactive),–
COc1ccc2[nH]cc(CCNC(C)=O)c2c1,60.4% (inactive),–
Cn1c(=O)c2c(ncn2C)n(C)c1=O,8.06% (inactive),–
Cc1cn([C@H]2C=C[C@@H](CO)O2)c(=O)[nH]c1=O,–,inactive
NCCS(=O)(=O)O,-17.3% (inactive),–
Clc1ccc(C(c2ccccc2Cl)C(Cl)Cl)cc1 (stereo not drawn),–,33.5 µM (active)
Nc1c2c(nc3ccccc13)CCCC2,-9.56% (inactive),–
